Source: PubChem BioAssay
CHX counter: affects cycloheximide protein synthesis inhibition readout, counter-screen; cell reporter, cycloheximide protein synthesis inhibition counterscreen; max response, %; actives 12% (n = 300,000); in the data active = max response mostly above about 13%, no sharp cut-off; inactive = mostly below about 14%; also: read at 38.3 µM for the half of the compounds with a filed dose
Shiga inhibitor: inhibitors of Shiga toxin in Vero cells | Vero cells, Shiga toxin protein synthesis inhibition reporter | inhibition, % at 38.7 µM | actives 9.2% (n = 290,000); in the data active = inhibition mostly above about 28%, no sharp cut-off; inactive = mostly below about 43%
Pf growth 48h: inhibits P. falciparum growth in the first generation, 48 h | P. falciparum luciferase growth in erythrocytes, 48 h | Potency, µM (top dose mostly 28.7 µM), usual class: inhibitors | actives 5.9% (n = 310,000) | AID 504832
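Parasite viability was followed by luminescence of a genomically integrated firefly luciferase. Cultures held 0.1% parasitemia at 2% hematocrit (final), incubated under 5% CO2 at 37 C.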
Pf growth 96h: inhibits malaria parasite growth, 96 h; actives 6.9% (n = 320,000); P. falciparum luciferase reporter growth, 96 h; Potency, µM (highest dose often 28.7 µM), most hits filed as inhibitors
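Infected RBCs, 2% Hct / 0.05% parasitemia final; luciferase-reporter P. falciparum; cpd 96 h, 37 C, 5% CO2; luciferase detection reagent; luminescence.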
Each line names hits and unclear results; the compound was inactive in the other large screens. Rows were chosen to be rich in hits. Some 21% of all compounds tested hit in one or more screens of this group. Unless noted, calls follow the shape of the dose curve; as a rule, active = well fitted inhibition curve with a large enough effect; inconclusive = small, poorly fitted or top-dose-only effect, or another doubt; inactive = no such curve, though single readings can be large or run the other way.

CCOc1ccc(NC(=O)Nc2nc(SCC)ns2)cc1	Pf growth 96h 4.15µM
CC(=O)N/C(=N\OCc1ccccc1Cl)c1nonc1NC(C)=O	Pf growth 96h inconclusive
Cc1cccc(C)c1Oc1nc(-c2ccccc2)ncc1S(=O)(=O)c1ccccc1	Pf growth 48h 2.1µM, Pf growth 96h inconclusive
Cc1cccc(C)c1NC(=S)/N=C/N(C)C	none
O=C(O)CNC(=O)c1ccc(NC(=O)/C(=C/c2ccccc2)NC(=O)c2ccco2)cc1	Pf growth 96h inconclusive
COc1ccc(N=C2O/C(=C/c3sc(=S)n(CC4CCCO4)c3O)N=C2C#N)cc1 (stereo not drawn)	Pf growth 48h inconclusive, Pf growth 96h 14.7µM
Cc1cc(C(=O)CN2C(=O)NC(CC(C)C)C2=O)c(C)n1-c1ccccc1F (stereo not drawn)	CHX counter 47.2, Shiga inhibitor 158.7
CCSc1nc2sc3c(c2c(=O)[nH]1)CCCC3	none
COC(=O)c1sc2nc3c(cc2c1N)CCCC3	CHX counter 39, Shiga inhibitor 99
CC(=O)c1cccc(NC(=O)/C(=C\c2cccnc2)NC(=O)c2ccco2)c1	none
COc1ccc(C(=O)NC2CCN(S(=O)(=O)c3ccccc3F)CC2)cc1	Pf growth 48h 10µM
COC(=O)c1ccc(NC(=S)NC2CC3CCC2C3)cc1 (stereo not drawn)	CHX counter 41, Shiga inhibitor 104
CCN(CC)S(=O)(=O)c1ccc2c(c1)N(CC(=O)N1CCC(C(N)=O)CC1)C(=O)CO2	none
COc1ccc(CCNC(=S)N2CCN(S(=O)(=O)c3ccccc3)CC2)cc1	Pf growth 48h 10µM, Pf growth 96h inconclusive (no result: CHX counter, Shiga inhibitor)
COc1ccc(N2C(=O)C(Cl)=C(Nc3ccc(OC)cc3OC)C2=O)cc1	CHX counter 44.1
C(=N\Nc1nc(N2CCCCC2)nc(N2CCCCC2)n1)/c1c[nH]c2ccccc12	Pf growth 48h inconclusive, Pf growth 96h 6.6µM
O=C(Nc1ccc(-c2nc3cccnc3s2)cc1)c1cccnc1Cl	CHX counter 66, Shiga inhibitor 57
Cc1ccc(CSc2nc3sc(C)c(C)c3c(=O)n2Cc2ccco2)cc1	Pf growth 48h inconclusive, Pf growth 96h inconclusive
CCOC(=O)Cc1csc(NC(=O)c2cc(-c3ccncc3)nc3ccccc23)n1	Pf growth 48h inconclusive (no result: CHX counter, Shiga inhibitor)
O=C(NC(=S)N1CCCc2ccccc21)c1ccco1	CHX counter 32.9, Shiga inhibitor 81.9
COc1ccc(OC)c(CN2CCN(C(=O)CCC(=O)c3cccs3)CC2)c1	Pf growth 48h inconclusive (no result: CHX counter, Shiga inhibitor)
COCCNC(=O)[C@@]1(Cc2ccccc2)C=C[C@@H](C)N1C(C)=O	CHX counter 38, Shiga inhibitor 45
Cc1c(N=C2NN=C(c3c[nH]c4ccccc34)CS2)c(=O)n(-c2ccccc2)n1C	Pf growth 48h 4.1µM, Pf growth 96h inconclusive
C=CC1CN2CCC1CC2c1[nH]c2ccccc2c1CCO (stereo not drawn)	none
CC(=O)Nc1cccc(NC(=O)Cc2nc(-c3ccccc3)sc2-c2ccc(C)cc2)c1	CHX counter 20.4, Shiga inhibitor 130.5, Pf growth 48h inconclusive, Pf growth 96h inconclusive
CCOc1ccc(NC(=O)Nc2ccc3nccnc3c2)cc1	Pf growth 96h inconclusive
Cc1ccc(C(=O)C2CCN(CC(=O)Nc3ccc4c(c3)OCCO4)CC2)cc1	none (no result: Pf growth 96h)
CCC(C)(C)NC(=O)Cc1ccc(C)cc1	CHX counter 21, Shiga inhibitor 83 (no result: Pf growth 48h)
CNC(=O)c1ccc(NC(=O)CC23CC4CC(CC(C4)C2)C3)cc1	none
CCOC(=O)c1cc[nH]c1CC(=O)NC	none
O=C(NC(=S)Nc1ccc(NC(=O)c2cccs2)cc1)c1cc2ccccc2o1	Pf growth 48h 3.29µM
Nc1cc[n+](CC(=O)c2ccc3c(c2)OCCO3)cc1	Pf growth 48h 4.7µM, Pf growth 96h inconclusive
CC(C)(C)NC(=O)NC(=O)CN1CCN(S(=O)(=O)c2ccc3c(c2)CCCC3)CC1	Pf growth 48h 9.3µM, Pf growth 96h 7.4µM (no result: CHX counter, Shiga inhibitor)
CCCC(C)C(=O)Nc1nc(C)c(-c2csc(Nc3ccc(Cl)cc3)n2)s1 (stereo not drawn)	Pf growth 48h inconclusive, Pf growth 96h inconclusive
O=C(N/N=C/c1ccc[nH]1)c1ccncc1	none
CNC(=S)N(CCc1c(C)[nH]c2ccc(C)cc12)Cc1cc(OC)c(OC)c(OC)c1	Pf growth 96h 10µM
CCCCNC(=S)N1CCN(c2ccc(C(C)=O)cc2)CC1	Pf growth 48h inconclusive, Pf growth 96h inconclusive
COc1ccc(NC(=O)CN(C)C(=O)c2cc(C)on2)cc1	none (no result: CHX counter, Shiga inhibitor)
CCOC(=O)c1cnc(-c2ccccc2)nc1N(C)C	CHX counter 48, Shiga inhibitor 120 (no result: Pf growth 96h)
C=CCN1C(=O)CSc2ccc(C(=O)NC(C)c3ccccc3)cc21 (stereo not drawn)	Pf growth 96h 9.28µM
COc1ccc(CN(C(=O)c2ccco2)c2ccc(C)c(C)c2)cc1	Pf growth 48h inconclusive
O=C(CSc1nc2ncccc2[nH]1)c1ccc2c(c1)OCO2	CHX counter 39, Shiga inhibitor 43
Cc1csc(NC(=O)CSC2=NCCS2)n1	CHX counter 37.3, Pf growth 96h inconclusive
O=C(/C=C/c1ccccc1Cl)NNC(=O)c1cccs1	CHX counter 32
CN(C)c1ccc(-c2noc(-c3ccccc3O)n2)cc1	CHX counter 47, Shiga inhibitor 126
CSc1ccc(NS(=O)(=O)c2ccc(-n3cnnn3)cc2)cc1	Pf growth 48h inconclusive, Pf growth 96h inconclusive
CC(C)=CC(O)C/C(C)=C/COc1ccc2ccc(=O)oc2c1 (stereo not drawn)	CHX counter 8.6
O=C(OCC(=O)N1CCCc2ccccc21)c1ccccc1[N+](=O)[O-]	none (no result: CHX counter, Shiga inhibitor)
COc1ccc(O)c(C(=O)c2cnc3nc4ccccc4n3c2)c1	none
Cc1noc(C)c1COc1ccccc1C(=O)NC1CCC(C)CC1 (stereo not drawn)	CHX counter 26.9, Shiga inhibitor 55.2, Pf growth 48h inconclusive, Pf growth 96h 4.15µM
Cc1ccccc1NC(=O)Nc1ccc(C(F)(F)F)cc1	CHX counter 23, Shiga inhibitor 56
c1coc(CSSCc2ccco2)c1	Pf growth 48h inconclusive (no result: CHX counter, Shiga inhibitor)
Clc1cc(Br)ccc1OCCCn1ccnc1	Pf growth 48h inconclusive, Pf growth 96h inconclusive
CC(C)OCCCNC(=O)c1ccc(NS(C)(=O)=O)cc1	Pf growth 96h 10.4µM
